Measured values published in the supplement of paper PMC6555819.

Columns and labels:
Assay in all cases: PBM binding z-score (relative to random genomic background probes); higher = stronger binding; sequences stand for … in GC…GCGATTGACAGCGTAGAATGAAGG
[1] = system: PPARg:RXRa DBDmut IVT, anti-RXR (DBD mutation: RXRa K156A/R161A, NR concentration 270 nM, RXRa partner concentration 90 nM)
Procedure, shortened: (§1)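 Custom Agilent 4×180K protein-binding microarrays carried double-stranded probes. Their 34-nt variable regions held direct-repeat seeds, single-nucleotide variants, half-site ablations and random human genomic background sequences. Arrays were incubated 1 h with ligand-free nuclear receptor dimers in PBS pH 7.4, 2% milk, 0.02% Triton X-100, 1 mM DTT, 0.2 mg/mL BSA and 0.4 mg/ml salmon testes DNA. Antibodies against each partner (one per run) detected binding, and scanned fluorescence was regression-normalized. Binding z-scores use random background probes as reference.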

[2] = system: PPARg:RXRa IVT, anti-PPARg (NR concentration 270 nM, RXRa partner concentration 90 nM)
Procedure, shortened: as §1

[3] = system: PPARg DBDmut:RXRa IVT, anti-PPARg (DBD mutation: PPARg1 K132A/R137A, NR concentration 270 nM, RXRa partner concentration 90 nM)
Procedure, shortened: as §1

[4] = system: PPARg DBDmut IVT, anti-PPARg (DBD mutation: PPARg1 K132A/R137A, NR concentration 270 nM)
Procedure, shortened: as §1

[5] = system: PPARg homodimer (NR concentration 180 nM)
Procedure, shortened: as §1

[6] = system: PXR:RXRa (NR concentration 270 nM, RXRa partner concentration 90 nM)
Procedure, shortened: as §1

[7] = system: PXR homodimer (NR concentration 270 nM)
Procedure, shortened: as §1

[8] = system: RARa:RXR (NR concentration 270 nM, RXRa partner concentration 90 nM)
Procedure, shortened: as §1

[9] = system: RARa homodimer (NR concentration 270 nM)
Procedure, shortened: as §1

[10] = system: RARb:RXRa (NR concentration 270 nM, RXRa partner concentration 90 nM)
Procedure, shortened: as §1

Sequence	PBM binding z-score [1]	PBM binding z-score [2]	PBM binding z-score [3]	PBM binding z-score [4]	PBM binding z-score [5]	PBM binding z-score [6]	PBM binding z-score [7]	PBM binding z-score [8]	PBM binding z-score [9]	PBM binding z-score [10]
GATACCGGGTCAAGGCCAGAGTACGCGTATTGAT	2.4	4.67	0.967	0.0234	0.895	2.62	0.124	2.97	0.054	3.9
CTCGAAAGGTCGATTGAGGTGAGTATACGGATAA	0.741	1.76	-0.148	0.11	0.805	4.35	0.0799	3.05	0.109	3.67
ATCTCTAGGTAAAGATAATTCAGTGAATGCAAAT	2.32	1.93	1.06	1.29	0.141	0.14	0.504	0.441	1.38	-0.0226
GCGACTGGGGCAAAGCAGGTTAGCATAAGGTTGG	4.21	3.26	-0.633	-1.6	-0.037	-0.216	-0.676	0.00756	-0.55	0.773
ATATGTAGGTTATCGGGTCATTGAGTTTGCGCAT	7.71	7.5	3.11	1.9	2.89	4.55	10.5	3.82	1.41	2.86
TTACTAAGGTGAAAGGTCGTTGATGCACGCCTTG	4.24	5.63	1.41	1.35	2.47	4.61	0.84	6.79	0.463	3.51
GCGACTGGGGCAAAGCAGGTTAACATAAGGTTGG	4.62	3.42	-0.747	-0.874	0.353	0.721	-0.496	1.1	-0.822	1.05
CCAGACAGGTGAAAGGTAACACAGTCTGGTACGC	2.09	3.4	-0.472	-0.499	0.837	1.29	-0.0519	1.69	0.436	1.36
ACCATTAGTTGACTTAGGGCAACCGATACGACGC	0.771	0.653	0.856	-0.189	0.706	0.147	0.618	0.916	0.526	0.973
TTACCGAGGTGAGCTGAGGTCGTTGATCCAACTC	1.35	2.15	0.433	-0.145	-0.159	5.27	0.0419	2.36	-0.912	1.76
CAAACTAGGTCAAGTGGTCAAAGTCCGCTTCCCG	8.23	8.54	2.88	1.21	2.1	2.11	0.168	3	0.47	4.38
CCTACTGGGCCACGAAAGGTTATTGATTCAGTGA	5.07	5.34	0.351	-0.129	0.506	1.43	0.179	1.78	0.179	1.39
GCATATAGATAATACAAGGTGAAAGTCCGATTGT	0.0768	0.523	1.29	0.755	0.731	0.197	0.246	0.795	0.194	0.165
CATGCTAGGTCATGGTCAGCTAATCTACAGTATG	3.61	3.51	0.62	0.712	1.58	1.4	-0.662	2.58	0.163	3.92
TCGAGTAGGTAAGGGGCATTCAGAATGGCGTCGA	1.59	0.472	-0.991	-1.03	0.148	-0.173	-0.537	-0.00481	-0.369	0.496
ACTATTAGTTGAGACGAGGGAAACCGATAGGTTG	0.0625	-0.339	0.706	0.394	0.465	-0.464	-0.0777	0.0368	0.655	-0.193
ACAGACAGGTGATGAAGGTAACTCAGGCTATCAT	0.422	0.692	0.619	0.238	0.146	-0.153	0.282	0.117	0.425	0.236
ACTAGTTGGTCAGCTGATGTCACACACAATTCGG	1.1	0.986	0.46	0.51	0.558	0.361	-0.542	0.497	0.341	0.995
CCTACTGGGCCACGAAAGGTCTTTGATTCAGTGA	4.89	5.29	0.279	-0.311	0.598	0.109	-0.43	0.284	-0.304	0.791
CAAACTAGGTCACAGAGTTCAAAGTCCGTGCGTA	8.6	9.07	5.41	5.72	4.68	6.97	14.2	5.88	1.27	4.91
TCATATATGTAAACAGGTGAAAGTCCGTAAGTTA	2.85	1.7	1.25	1.22	0.985	1.08	0.358	1.24	0.262	0.572
CCGACTGGGGCATAAGGTGACCATAAGCCAGCCC	2.39	3.15	-0.511	-1.28	0.186	-0.504	-0.373	0.332	-0.248	1.23
ATATGTAGGTTAGCTGGGGTCATTCAAACTAGGC	7	6.34	2.93	1.75	3.19	6.37	4.83	5.84	1.69	3.18
CAAACTAGGACACCGGAAGGTCAAAGTCCGCATG	6.39	6.49	2.4	2.63	2.78	3.89	1.68	4.36	1.36	3.59
CCGACTGGGGCGAGGTTACCATAACGCACAGCCA	0.314	0.726	-1.05	-1.46	0.254	0.372	-0.517	1.1	-0.00275	0.965

Sequence	PBM binding z-score [1]	PBM binding z-score [2]	PBM binding z-score [3]	PBM binding z-score [4]	PBM binding z-score [5]	PBM binding z-score [6]	PBM binding z-score [7]	PBM binding z-score [8]	PBM binding z-score [9]	PBM binding z-score [10]
GCTCGGAGGACAAGGTCCGAGCTTTGTCCGTAGA	-0.364	-0.655	-1.03	-1.31	-1.07	-0.519	-1.19	-0.414	-1.77	0.839
TCTAGTTGGTCACGGAGGTCTCACACGACGGGTA	2.19	2.67	0.65	1.23	1.03	0.478	-0.307	0.619	-0.249	1.91
TCTAGCTGGCCAGAGGGTCACTCAAGAGGTACGG	0.731	-0.216	-1.57	-1.05	0.244	1.38	-0.401	1.83	-0.851	1.73
ACTTACGGGTCAACGAGATTATAGCACGCGTATA	3.56	4.11	1.69	2.1	2.79	3.31	0.376	4.37	1.47	4.23
CCTTACGGGTCACGAGGTTTTAGCACGACGAGCG	4.32	5.48	0.0926	0.246	2.12	3.85	-0.106	4.95	0.695	4.54
CGTCCCAGGTCAAGGTCAGTGAAAGAGACTCGAA	2.24	3.62	0.134	-0.571	3.49	4.05	1.33	4.43	2.12	5.02
GAAGACAGGTGAAACGCAGGTAACTCAGGGTGGC	0.674	1.15	0.0757	-0.907	-0.0582	-0.0972	-0.579	0.542	-0.418	0.745
ATATGTAGGTTAGCTGGGGTCATACAGACTAGGC	6.97	6.06	1.52	1.48	2.67	6.28	3.07	5.89	1.68	3.13
CCTACTGGGCCAAGGTCATCGATCAGTCAAAGCA	4	4.6	-0.807	-0.598	1.98	3.71	0.25	4.34	0.517	3.65
TGAATGAGGTTATAAGTTCAGGGAACGTTGCAAA	1.14	1.78	0.562	0.599	1.97	3.24	1.46	3.81	0.0281	2.87
TGAATGAGGCTATAAGATCAGGGAACGTTGCAAA	-0.531	-0.142	0.314	0.0126	-0.853	-0.467	-0.512	-0.215	-0.382	-0.0944
GCTAGTTGGTCAGTATAAGGTCACACACCGGTCG	1.28	2.3	0.282	0.251	4.01	4.26	1.61	4.86	2.27	3.5
TAGCCTAGGTCATGCGGGCCAGTATGGTGTCGGC	1.73	2.9	-0.0668	-0.181	0.816	1.42	-0.582	2.52	-0.311	3.65
CCTCGGAGGACCGAAGGTCAGAGCTGTCCGCTTT	-0.463	-0.175	-1.41	-1.98	0.693	1.16	-0.615	1.55	-0.211	2.2
TCATGTAGGTAATACAGGTGAAAGTCGGCATCTA	3.86	3.68	0.771	0.521	0.456	0.27	-0.325	0.507	0.465	0.0857
ACTGTTAGTTGACTTAGGGCAACCGATACGACGC	0.0464	0.607	0.909	0.844	0.977	0.277	0.341	0.582	0.354	1.04
CCAGACCGGTGAAAGGTAACTCAGTCTGGTACGC	-0.315	1.07	-1.56	-0.816	0.901	0.218	-0.239	0.267	-0.377	0.477
ATCTCTTGGTAAAGATAGTTCAGTGAATGCAAAT	-0.0767	0.448	0.845	1.88	0.879	0.78	0.85	0.962	0.477	0.724
TTACCAAGGTGAGGGTCGTTGATCCCTCTGTAGA	1.3	2.21	-0.596	-0.428	0.109	0.865	-0.63	1.36	-0.812	1.45
GCATATAGGTAGTACAAGGTGAAAGTCCGATTGT	0.709	1.04	0.664	0.977	-0.146	0.403	0.176	0.66	0.249	0.368
CCAACTAGGTCATCCAGGACAGTGAATACATTGA	7.67	7.53	1.61	1.62	2.3	1.94	1.63	2.35	1.24	3.89
TCATATAGGTAATACAGGTGCAAGTCGGCATCTA	3.87	2.67	1.02	0.643	0.337	1.07	0.613	0.828	1.43	0.563
GATACAGGGTCAAGGCCAGAGAACGCGTATTGAT	2.63	3.9	1.58	-0.524	2.6	3.71	0.476	4.41	1.07	4.49
AGAATGAGGTTATACGTAGATCAGGGACGAAAGT	3.78	2.16	1.14	1.42	0.4	1.12	0.405	1.49	0.392	1.42
